Compounds without any hit were thinned out: in the full panel of roughly 79,000, 15% have a hit. Cut-off read from the data, not from the text of the source: active = growth inhibition above about 70%; inactive = the rest.
What was measured:
[1] = NCI Yeast Anticancer Drug Screen. Data for the rad50 strain (AID 155);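 note: 0% = growth of vehicle-only cultures of the same strain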; conditions: S. cerevisiae rad50 strain growth inhibition; at 50.0 µM; stronger effect = higher value
Summary of the method: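 Readout: growth inhibition relative to vehicle-treated cultures. Compound exposure was carried out in a genetically defined yeast strain deficient in DNA damage repair.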

[2] = NCI Yeast Anticancer Drug Screen. Data for the mec2-1 strain (AID 157); conditions: S. cerevisiae mec2-1 strain, at 50.0 µM, stronger effect = higher value
Summary of the method: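 Strain: mec2-1 (DNA repair/cell cycle alteration). Compound exposure, then growth measured; inhibition expressed relative to vehicle.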

[3] = NCI Yeast Anticancer Drug Screen. Data for the sgs1 mgt1 strain (AID 161);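 note: 0% = growth of cultures given vehicle only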; conditions: S. cerevisiae sgs1 mgt1 strain, at 50.0 µM, stronger effect = higher value
Summary of the method: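 Mutant yeast exposed to compound; growth scored against vehicle-only wells.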

[4] = NCI Yeast Anticancer Drug Screen. Data for the cln2 rad14 strain (AID 165);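 note: 0% = growth equal to vehicle treated cultures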; conditions: S. cerevisiae cln2 rad14 strain, at 50.0 µM, stronger effect = higher value
Summary of the method: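 Compounds are applied to the cln2 rad14 yeast strain, and growth is then compared with that of vehicle-treated cultures to give inhibition.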

[5] = NCI Yeast Anticancer Drug Screen. Data for the bub3 strain (AID 167); conditions: S. cerevisiae bub3 mutant strain, at 50.0 µM, stronger effect = higher value
Summary of the method: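 Readout: yeast growth inhibition, expressed relative to vehicle-only wells. The test organism is a mutant strain from a panel with lesions in DNA repair or checkpoint genes.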

[6] = NCI Yeast Anticancer Drug Screen. Data for the mlh1 rad18 strain (AID 175); conditions: S. cerevisiae mlh1 rad18 strain growth inhibition; at 50.0 µM; stronger effect = higher value
Summary of the method: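 Read-out is yeast growth inhibition, calculated against vehicle-only controls. The compound was applied to a strain engineered with DNA damage repair alterations.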

Measured: growth inhibition

Cc1ccc(Cl)cc1NC(=S)N(C)C
inactive: [1] 15.9% | [2] 16.1% | [3] 34.7% | [4] 3.75% | [5] 50.2% | [6] 24.5%

O=S(=O)(O)C1CC2C(c3ccccc31)N1ON2O1 (stereo unspecified)
inactive: [1] 54.8% | [2] -2.05% | [3] 10.3% | [4] 3.75% | [5] -14.7% | [6] -0.95%

OC(c1ccoc1)c1cc2ccccc2s1 (stereo unspecified)
inactive: [1] 65% | [2] 23.2% | [3] 52.5% | [4] 22.2% | [5] 21.6% | [6] 36.7%

CC1=CC(OC2CCCCO2)CC(C)(C)C1 (stereo unspecified)
inactive: [1] -5.2% | [2] -3% | [3] -11% | [4] -16.4% | [5] 0.05% | [6] -5.15%

CCc1sc(N)nc1-c1ccccc1
inactive: [1] -3.15% | [2] -23.9% | [3] 7.05% | [4] -1.65% | [5] 4% | [6] -8.75%

CC1CC(c2ccccc2)S(=O)(=O)O1 (stereo unspecified)
inactive: [1] -5.9% | [2] -4.3% | [3] -3.7% | [4] -12.2% | [5] 35% | [6] -9.95%

CCc1nnc2n1N=C(c1ccc(-c3ccccc3)cc1)CS2
inactive: [1] 20.4% | [2] 28.3% | [3] 3.3% | [4] 5.05% | [5] 3.05% | [6] 26.1%

Nc1ccc([N+](=O)[O-])c2ccccc12
inactive: [1] 17.1% | [2] -8.75% | [3] 12.7% | [4] 10.8% | [5] 24.6% | [6] 12.7%

CCOC(=O)NC(CC)c1ccc2oc3ccccc3c2c1 (stereo unspecified)
inactive: [1] -10.5% | [2] 1.9% | [3] 20.4% | [4] -4.15% | [5] 32% | [6] -15.3%

C=C(C)CS(=O)(=O)Cc1ccccc1
inactive: [1] 14.6% | [2] -10.1% | [3] -1.8% | [4] -40.9% | [5] -4.55% | [6] 7.6%

CNC(=O)NC1NC(=O)N(C)C1=O (stereo unspecified)
inactive: [1] 0.3% | [2] -12.7% | [3] -0.4% | [4] -14.6% | [5] -0.45% | [6] -12.7%

CCOC(=O)C(NC(=O)CC)(Nc1ccc(S(=O)(=O)Nc2onc(C)c2C)cc1)C(F)(F)F (stereo unspecified)
inactive: [1] -6.35% | [2] -15.4% | [3] -8.85% | [4] 15.6% | [5] -6.4% | [6] -17.4%

OCC1=CCCCC1
inactive: [1] 6.95% | [2] 1.85% | [3] -6.65% | [4] 12.7% | [5] -14.5% | [6] 0.25%

CCCOC(=O)COc1ccccc1
inactive: [1] 10.1% | [2] 5.7% | [3] -4.3% | [4] -45% | [5] -11.4% | [6] 2.4%

CNC1=C(Sc2ccc(Cl)cc2)C(=O)c2ccccc2C1=O
inactive: [1] -0.4% | [2] 19.4% | [3] 1.45% | [4] 3.25% | [5] 2.75% | [6] 0.35%

COC(=O)CCC(CCC(=O)OC)([N+](=O)[O-])[N+](=O)[O-]
inactive: [1] 0.4% | [2] -1.95% | [3] 4.5% | [4] -55.6% | [5] 10.7% | [6] 3.3%

C/C(CCc1ccccc1Br)=N/NC(N)=O
inactive: [1] -11.1% | [2] -0.9% | [3] -8.55% | [4] -34.4% | [5] 2.6% | [6] -11.3%

O=C1NC(c2ccccc2)(c2ccccc2)C(=O)N1CNc1ccccn1
inactive: [1] -0.4% | [2] -14.8% | [3] -31.8% | [4] 8.95% | [5] -8.3% | [6] 29.6%

CO[C@@H]1C2C3c4ccccc4C(c4ccccc43)C2[C@H](OC)[C@H]2OC(c3ccccc3)O[C@H]21 (stereo partly specified)
inactive: [1] -13.4% | [2] -14.9% | [3] 7.15% | [4] 10% | [5] 2.15% | [6] -2.65%

CC(C)=CCNc1ncnc2c1c(C#N)cn2C1OC(CO)C(O)C1O (stereo unspecified)
inactive: [1] -1.2% | [2] -23.7% | [3] -23.4% | [4] 15.7% | [5] -17.5% | [6] -5.95%

Cc1ccc(S(=O)(=O)C(CCC(=O)c2ccccc2)(CCC(=O)c2ccccc2)[N+](=O)[O-])cc1
inactive: [1] -9.05% | [2] -9.45% | [3] -10% | [4] -26% | [5] -1.5% | [6] 0%

— PubChem BioAssay (NCI)
